About 27,000 (9.3%) of roughly 290,000 compounds were called active. Shown is part of a subset that was picked to be rich in actives. A number with no mark means an inactive call. Rule as the data show it: active = inhibition mostly above about 28% (no sharp cut-off); inactive = mostly below about 43%. Where a SMILES comes first, the peptide text is derived from it. The star is where a group is joined. OPac = O=C(CO*)c1ccccc1; Bz = O=C(c1ccccc1)*
assay: A qHTS for Small Molecule Inhibitors of Shiga Toxin; settings: Vero cells, Shiga toxin protein synthesis inhibition reporter; at 38.7 µM, active compounds read high; also: 0% is about no effect

Structure (SMILES) | inhibition
O=c1oc2ccccc2c(CNc2ccccc2)c1[N+](=O)[O-] | 11.8%
Cc1cccnc1CCNC(=O)C1CCC(=O)N(Cc2cccc(F)c2)C1 (stereo unspecified) | -6.16%
COc1ccc(OC)c(C(=O)NC(CC(N)=O)c2ccc(N3CCC(N4CCCCC4)CC3)c([N+](=O)[O-])c2)c1 (stereo unspecified) | -6.13%
CCCc1cc(C(=O)Nc2ccc(C(=O)OC)cc2)cs1 | 28.2%
O=C(N/N=C\C1CC=CCC1)c1ccc(Br)o1 (stereo unspecified) | 67.4% (active)
CCOC(=O)C1C(c2ccc(Cl)cc2)NC(=S)NC1(O)C(F)(F)F (stereo unspecified) | -9.88%
CC1=C(C(=O)NC2CC(C)(C)Cc3c2cnn3-c2ccc(C)cc2)OCCO1 (stereo unspecified) | -2.9%
O=C(COC(=O)CCc1c[nH]c(=O)[nH]1)Nc1ccccc1Cl | -3.38%
COc1cccc(CN2CCN(Cc3ccc4cccc(F)c4n3)CC2CCO)c1 (stereo unspecified) | 12.8%
COc1ccc(S(=O)(=O)NCC(=O)NC2CC2)cc1OC | -5.35%
Cc1cnc(CN(C)C(=O)CC2C(=O)NCCN2Cc2cccc(F)c2F)[nH]1 (stereo unspecified) | -27.4%
Cc1cc(C)cc(NC(=O)C2CCCN(S(=O)(=O)c3ccc4[nH]c(=O)ccc4c3)C2)c1 (stereo unspecified) | 14.1%
O=C(Nc1ccc(-c2nnc(-c3ccccc3)o2)cc1)C1CCCO1 (stereo unspecified) | 93.5% (active)
COc1cccc(OC)c1C(=O)Nc1ccc2c(c1)n(C)c(=O)n2C | -1.01%
Cc1ccc(-c2nc(COC(=O)c3c(C)noc3C)cs2)cc1 | 104% (active)
CC(C)NS(=O)(=O)c1ccc(OCC(=O)Nc2ccc3c(c2)OCCO3)cc1 | -9.12%
CCCCCNC(=O)Cc1ccc(OC)cc1 | 35.5%
CCc1ccccc1NC(=O)CCOc1ccccc1 | -7.03%
CC(=O)NS(=O)(=O)c1ccc(NC(=O)C2C3C=CC(C3)C2C(=O)O)cc1 (stereo unspecified) | -8.78%
O=C(CCCC(=O)N1CCN(c2cccc(Cl)c2)CC1)c1ccccc1 | 25.1% (active)
O=C(O)C1CCN(C(=O)OCc2ccccc2)CC1 | 80.9% (active)
O=C(CNC(=O)c1ccccc1)NCC(=O)OCC(=O)c1ccccc1 (Bz-Gly-Gly-OPac) | -5.66%
COc1ccc(C(=O)C2CCCN(S(=O)(=O)c3cccc(C)c3)C2)c(C)c1 (stereo unspecified) | -2.5%
O=C(NC(=S)Nc1ccccc1C(=O)O)c1ccc(-c2ccc(Br)cc2)o1 | 125% (active)

Structure (SMILES) | inhibition
COc1ccc(C(=O)Nc2nc(-c3ccc(S(=O)(=O)N4CCOCC4)cc3)cs2)cc1 | -8.19%
O=C(Nc1ccc(S(=O)(=O)Nc2ccccn2)cc1)c1ccccc1 | -16.3%
Cc1cc(C)nc(NS(=O)(=O)c2ccc(N3C(=O)C4CCCCC4C3=O)cc2)n1 (stereo unspecified) | -4.6%
O=C(O)c1ccccc1NC(=O)c1ccccc1-c1ccccc1C(=O)O | -1.49%
COc1cccc(CN(C)CC(O)COC(c2ccccc2)c2ccccc2C)c1 (stereo unspecified) | -8.7%
COc1ccc(CCNc2nc3ccc(C)cc3n3cnnc23)cc1OC | 4.18%
Cc1ccccc1N1CCN(C2CCCN(C(=O)c3ocnc3C)C2)CC1 (stereo unspecified) | -9.46%
COc1ccc(CCNC(=O)CN2C(=O)CCSc3ccccc32)c(OC)c1 | -7.21%
CC(NS(=O)(=O)c1ccc(Cl)cc1)C(=O)Nc1ccc2c(c1)OCCO2 (stereo unspecified) | -5.73%
COc1ccc(CN2C3CCCC2CC(NC(=O)c2cccc(F)c2)C3)cc1 (stereo unspecified) | 14.6%
Cc1c2cnn(CC(=O)NCc3ccccn3)c(=O)c2c(C)n1Cc1ccc(Cl)cc1 | -4.19%
COc1cc(CNCc2ccc(OC)c3ccccc23)cc(OC)c1OC | -2.52%
COc1ccc(C2CC(c3cccs3)=NN2C(=O)CCC(=O)O)cc1OC (stereo unspecified) | -4.61%
COc1ccccc1C(=O)N/C(=C/c1ccc2c(c1)OCO2)C(=O)Nc1cccc(C(=O)O)c1 | -9.43%
COC(=O)c1sc2ncccc2c1OCc1ccc(Cl)cc1Cl | 6.72%
O=C(/C=C/c1ccco1)Nc1ccc(Oc2ccccc2)cc1 | 80.2% (active)
CCC(CC)c1nnc(NC(=O)/C=C/c2ccco2)s1 | 20%
O=C(CP(=O)(c1ccccc1)c1ccccc1)N1CCOCC1 | -5.31%
CN(Cc1ccc(F)cc1)C(=O)COc1ccc2ccccc2c1 | 26.4%
O=C(NCc1cccs1)c1ccc(CS(=O)Cc2ccccc2Cl)o1 (stereo unspecified) | -8.99%
COc1ccc(C)cc1NC(=O)c1ccc(-c2ccc(C(C)=O)cc2)o1 | -2.76%
Brc1ccc(-c2noc(-c3ccccc3)n2)o1 | 139% (active)
CC(C)(C)SCCSC1=CC(=O)CC(c2ccccc2)C1 (stereo unspecified) | 75.7% (active)
O=[N+]([O-])c1cc([N+](=O)[O-])c(Oc2cc(F)cc(F)c2F)cc1NN1CCCCC1 | 1.85%

Structure (SMILES) | inhibition
COc1cc(Br)c(-c2sc(Nc3ccccc3)n[n+]2-c2ccccc2)cc1OC | -9.06%
CSc1cccc(NC(=O)CN2C(=O)COc3ccc(S(=O)(=O)N4CCOCC4)cc32)c1 | 10.9%
COc1cc(/C=C/C(=O)OCC(=O)Nc2cccc(Oc3ccccc3)c2)ccc1O | 51.6% (active)
C[C@H](NC(=O)[C@@H]1Cc2ccccc2CN1C(=O)OC(C)(C)C)C(=O)NC1CCCC1 | -6.03%
CC(=O)Oc1ccccc1C1=NN(C(C)=O)C(c2ccccc2)C1 (stereo unspecified) | 18.4%
COC(=O)c1cnc(Nc2cc(C)ccc2OC)c2ccccc12 | -8.41%
CC(=O)N(C)c1ccc(NC(=O)Nc2cccc3ccccc23)cc1 | 77.5% (active)
COc1ccc(C2=NN(C(C)=O)C(c3ccccc3)C2)cc1 (stereo unspecified) | 26.2% (active)
CC(C)c1ccc2oc(=O)cc(CN3CCN(Cc4ccccc4)CC3)c2c1 | -3.05%
CCc1ccc(NC(=O)N2CCc3ccccc3C2)cc1 | 120% (active)
O=c1[nH]c(/C=C\c2cccc(C(F)(F)F)c2)nc(O)c1[N+](=O)[O-] | -8.88%
COc1ccc(C(=O)NC2CCN(C(=S)NCCc3ccccc3)CC2)cc1 | 2.57%
CCCc1ccc(OCC(=O)NNC(=S)NC(=O)c2ccco2)cc1 | -7.48%
CN(C)CCCN(C(=O)COc1ccccc1)c1nc2c(Cl)cccc2s1 | -6.79%
COc1ccc(-n2cnnc2SCC(=O)Nc2cccc(S(N)(=O)=O)c2)cc1 | -21.7%
CC(C)(C)NS(=O)(=O)c1ccc(NC(=O)C2CCCO2)cc1 (stereo unspecified) | -21.4%
O=C(N/N=C/c1cc([N+](=O)[O-])ccc1O)/C(=C\c1cccs1)NC(=O)c1ccccc1 | -4.29%
O=S(=O)(/N=C(/Nc1ccccn1)c1ccccc1)c1ccc(Cl)cc1 | 14.8%
COc1ccc(-n2c(-c3ccc(OC)c(OC)c3)n[nH]c2=S)cc1 | -6.08%
Cc1ccnc(N2C(=O)c3ccccc3C2Nc2ccc3c(c2)OCCO3)c1 (stereo unspecified) | 162% (active)
CC(C)OCCCNC(=S)N1CCC(C(=O)c2ccc3c(c2)OCCO3)CC1 | -16.4%
c1ccc(-n2ncc3c2ncn2c(C4CCCCC4)nnc32)cc1 | 11.5%
O=c1c2c(nc3cc(-c4cccc(Cl)c4)[nH]n13)CCCC2 | 59.1% (active)
Cc1ccc2nc(SCc3cn4c(C)cc(C)nc4n3)[nH]c2c1 | -3.11%

Structure (SMILES) | inhibition
S=c1[nH]nc(-c2cccnc2)n1/N=C/C(Cl)=C\c1ccccc1 | 48.2%
Cc1nc(N2CCOCC2)nc2c1CCCC2 | 35.4%
Cc1cc(-n2nc(C)cc2C)n2nc(C)c(-c3ccccc3)c2n1 | -5.33%
O=C(Nc1cccc2cccnc12)C(F)(F)F | -8.11%
Clc1ccccc1SCc1nc2ccccc2[nH]1 | 79.4% (active)
CN(C)Cc1c(O)ccc2c(=O)c(-c3ccccc3Cl)coc12 | 2.96%
CC(=O)O[C@H]1c2ccccc2-c2ccccc2[C@@H]1OC(C)=O | -4.45%
O=C(NC(=S)Nc1ccc(NC(=O)c2cccs2)cc1)c1ccc([N+](=O)[O-])cc1 | 36.1%
CC(C)=CCN1CCN(Cc2cc3ccccc3[nH]2)CC1CCO (stereo unspecified) | 1.5%
O=C(NCCCn1ccnc1)C(=O)c1cn(CC(=O)N2CCCCCC2)c2ccccc12 | -6.62%
COc1ccc(OCCC(=O)c2ccc(OC)cc2)cc1 | -6.88%
O=C1COc2ccc(S(=O)(=O)NCCc3ccc(Cl)cc3)cc2N1 | 2.79%
COc1ccc(N(CC(=O)Nc2cc(OC)ccc2OC)S(=O)(=O)c2c(C)noc2C)cc1 | -2.51%
S=C(NCCc1ccccc1)Nc1ccccc1 | 57.4% (active)
O=C(NCCCn1ccnc1)c1cc2c(s1)CCCC2 | -5.02%
Cc1ccc(NC(=O)CCC(=O)c2ccc(Br)cc2)cc1 | -4.63%
O=C(Nc1cccc(NC(=O)c2ccco2)c1)c1cnccn1 | 7.98%
COc1ccc(C(=O)c2c(C)c(CCC#N)n3ccccc23)c(OC)c1 | -12.7%
CSc1ccc(/C=N/NC(=O)c2cccc(Cl)c2)cc1 | 4.92% (active)
CC(C)CC(=O)Nc1ccc(Cc2ccncc2)cc1 | -5.26%
O=C(N/N=C/c1cccc(OC(=O)c2ccc([N+](=O)[O-])cc2)c1)c1cccnc1 | -3.03%
CCOC(=O)c1ccc(NC(=O)CNC(=O)c2ccco2)cc1 | -21.4%
O=C(CCSc1ccccc1)N1CCN(c2ccccc2F)CC1 | 95.5% (active)
O=C(O)c1ccccc1C(=O)Nc1ccccc1[N+](=O)[O-] | 0.458%

From PubChem BioAssay AID2315 (National Center for Advancing Translational Sciences (NCATS), 2010)
